Screening data (PubChem BioAssay)
D2 PAM-1 = positive allosteric modulators of human D2 dopamine receptor; P14416; HEK293 T-REx D2, calcium flux, EC20 dopamine potentiation; potentiation, % at 10 µM; 340,000 compounds, 0.34% hits;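 active = potentiation over 3 SD above the plate norm, cut at about 30% in these data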
Target sequence (P14416 whole entry, looked up): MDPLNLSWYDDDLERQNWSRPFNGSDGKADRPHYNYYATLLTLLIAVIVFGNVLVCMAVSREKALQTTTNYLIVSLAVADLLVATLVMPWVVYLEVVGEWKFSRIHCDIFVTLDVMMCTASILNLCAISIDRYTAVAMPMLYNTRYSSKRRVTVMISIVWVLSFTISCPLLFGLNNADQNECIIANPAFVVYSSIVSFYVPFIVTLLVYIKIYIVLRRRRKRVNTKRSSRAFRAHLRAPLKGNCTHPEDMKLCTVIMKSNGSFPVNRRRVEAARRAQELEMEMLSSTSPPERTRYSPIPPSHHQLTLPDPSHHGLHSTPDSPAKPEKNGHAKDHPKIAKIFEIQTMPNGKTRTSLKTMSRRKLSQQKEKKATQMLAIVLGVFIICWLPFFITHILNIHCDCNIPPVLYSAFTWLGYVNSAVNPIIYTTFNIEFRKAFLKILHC
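Cells plated with tetracycline inducer and held overnight at 30 C; calcium dye loaded 30–90 min at room temperature; baseline taken, compound added and read 180 s; EC20 dopamine then added and read 180 s.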
D2 antagonist = antagonists of human D2 dopamine receptor | P14416 | HEK293 TREx D2 cells, calcium flux, dopamine EC80 | inhibition, % at 10 µM | 340,000 compounds, 2% hits; in the data active = inhibition above about 30%; inactive = below that, where a call was filed
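Tetracycline-induced HEK293 T-REx cells expressing D2 force-coupled to calcium signalling were dye-loaded, exposed to compound for 180 s, then challenged with an EC80 of dopamine; calcium flux was followed kinetically for a further 180 s.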
D2 PAM-2 = human D2 receptor positive allosteric modulation; P14416; DiscoveRx D2 beta-arrestin cells, luminescence, 90 min; 100% = 57 uM dopamine signal; potentiation, % (test concentration not listed); 360,000 compounds, 0.23% hits; AID 624464; in the data active = potentiation above about 50%; inconclusive = mostly about 30% to 49%
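PathHunter beta-arrestin assay in DiscoveRx D2 cells. Compounds were added with an EC20 of dopamine (50 nM final) for 90 min at 37 deg C. Luminescence was read 1 h after detection reagent, with 57 uM dopamine as the EC100 control.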
D2 ag-1 = agonists of human D2 dopamine receptor (beta-arrestin). P14416. DiscoveRx PathHunter D2 beta-arrestin, luminescence, 90 min; 100% = 57 uM dopamine signal. activation, % (no concentration beside the values). 360,000 compounds, 0.084% hits. AID 624465; in the data active = activation above about 40%; inconclusive = between about 15% and that limit
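Agonist mode: compounds alone added to overnight-plated D2 PathHunter cells for 90 min at 37 C, with 57 uM final dopamine (EC100) defining full response. Beta-arrestin recruitment detected by chemiluminescent reagent, read after 1 h at ambient temperature.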
D2 ag-2 = agonists of human D2 dopamine receptor | P14416 | HEK293 T-REx D2 cells, calcium flux agonist mode | activation, % at 2 µM | 340,000 compounds, 0.53% hits;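 active = activation over 3 SD above normal in the single-dose calcium agonist read, cut at about 30% in these data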
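Agonism scored from kinetic calcium signal (1 read/sec, 180 s) following compound pin transfer, after a 10 s baseline. Cells: HEK293 Trex line expressing inducible D2 receptor coupled to calcium, dye-loaded after overnight culture at 30 C.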
D3 ag = confirmation of human D3 dopamine receptor agonists, beta-arrestin | shares compounds with D2 ag-2 | AID 720506 | 2,300 compounds, 4% hits | DiscoveRx D3 beta-arrestin cells, luminescence, 90 min | Potency, µM (doses to about 76.9 µM), most hits filed as activators; note: nearly all actives have a fitted effect of over 70% in size
D2 ag-3 = D2 receptor agonism, beta-arrestin counterscreen; Potency, µM (top dose mostly 76.9 µM), usual class: activators; 2,300 compounds, 5.9% hits; AID 720507; DiscoveRx PathHunter D2 beta-arrestin, luminescence, 90 min; response scale: percent relative to full dopamine signal; shares compounds with D2 ag-2; note: nearly all actives have a fitted effect of over 70% in size
Large screens that a line does not name were inactive (follow-up assays come after a bar, where shown). Rows were chosen to be rich in hits. Some 2.4% of all compounds tested hit in one or more screens of this group. Unless noted, calls come from the whole dose curve; as a rule, active = well fitted activation curve with a large enough effect; inconclusive = small, poorly fitted or top-dose-only effect; inactive = flat fitted curve, though single readings scatter.

Nc1ncnc2c1ncn2C1OC(C(=O)NC2CC2)C(O)C1O (stereo not given)	none | D3 ag inactive | D2 ag-3 inactive
O=C(CSc1nnc(-c2ccccc2)o1)c1ccc2c(c1)OCCO2	none
Cc1cc(C)c2ccc(N)nc2c1O	none
OCCN1CCN(CCOc2cccc(Cl)c2)CC1	D2 antagonist 76, D2 ag-2 33 | D3 ag inconclusive | D2 ag-3 inactive
CN(C)S(=O)(=O)c1cccc(C(=O)NCc2ccco2)c1	none
O=C(Nc1ccnn1C1CCN(C/C=C/c2ccccc2)CC1)C1CCCC1	D2 ag-2 58.2 | D3 ag inactive | D2 ag-3 inactive
COc1ccc(CNC(=O)c2cccc3c(-c4cnn(C)c4)coc23)cc1OC	none (no result: D2 PAM-1, D2 antagonist, D2 ag-2)
COC(=O)c1ccccc1NS(=O)(=O)c1ccc(NC(C)=O)cc1	none
Cc1cccc(N2CCN(Cc3nc(-c4cccc(Cl)c4)oc3C)CC2)n1	D2 ag-2 34 | D3 ag inactive | D2 ag-3 inactive
CC(=O)N1CCN(S(=O)(=O)c2cccc(C(=O)OCC(=O)N(CCC#N)c3ccc(F)cc3)c2)CC1	none | D3 ag inactive | D2 ag-3 inactive
O=C(c1cccs1)N1CCN(C/C=C/c2ccccc2)CC1	D2 antagonist 69, D2 ag-2 53 | D3 ag inconclusive | D2 ag-3 inconclusive
Cc1ccccc1NC1=C(C(=O)c2ccccc2)N(C)S(=O)(=O)c2ccccc21	none
N#Cc1c(/N=C/c2ccc(-c3ccccc3C(=O)O)o2)sc2c1CCCC2	D2 ag-2 66 | D3 ag inconclusive | D2 ag-3 inconclusive
Clc1nnc(NN=C2CCCC2)c2ccccc12	D2 ag-2 61 | D3 ag inactive | D2 ag-3 inactive
CSc1ccc(NC(=O)NCCCN2CCN(c3ccccc3F)CC2)cc1	D2 antagonist 100, D2 ag-1 inconclusive, D2 ag-2 69 | D3 ag inconclusive | D2 ag-3 inconclusive
Cn1c(CN2CCN(CC#N)CC2)c(C#N)c2ccccc21	none
CC/C(=N\NC(=O)COc1ccc(Br)cc1)c1ccc(OC)c(OC)c1	none (no result: D2 PAM-1, D2 antagonist, D2 ag-2)
Cc1ccccc1C(=O)Nc1nnc(SC(C)C)s1	none | D3 ag inactive | D2 ag-3 inactive
CCN(c1ccccc1)S(=O)(=O)c1nnc(NC(=O)C(C)Oc2ccccc2)s1 (stereo not given)	none (no result: D2 antagonist, D2 PAM-2, D2 ag-1)
COC(=O)c1cc(S(=O)(=O)NCCN2CCN(c3ccccc3F)CC2)c[nH]1	D2 antagonist 73 | D3 ag inactive | D2 ag-3 inactive
Cc1ccc(-c2c[n+](Cc3ccc(Cl)cc3)c3n2CCC3)cc1	none
CCN(Cc1nc(-c2cccc(C)c2)no1)C(=O)c1ccco1	none (no result: D2 PAM-1)
CCOc1cccc(-c2c(C(=O)N/N=C/c3ccsc3)nnn2-c2nonc2N)c1	none | D3 ag inactive | D2 ag-3 inactive
COc1ccc(CCNCCC(c2ccccc2)c2ccccc2)cc1OC	none (no result: D2 PAM-1, D2 antagonist, D2 ag-2)
CO/N=C/NC(=O)NOCc1ccc(Cl)cc1Cl	none
O=C(c1ccc(Cl)cc1)N1CCN(CCOc2ccccc2)CC1	D2 antagonist 76, D2 ag-1 inconclusive, D2 ag-2 74 | D3 ag 0.1µM | D2 ag-3 25µM
O=C(O)c1ccc(CSc2nc3ccccc3c(=O)n2-c2ccccc2)cc1	D2 antagonist 48, D2 ag-2 58 | D3 ag inactive | D2 ag-3 inactive
O=C(NCc1ccccc1F)C(=O)NCC(c1ccco1)S(=O)(=O)c1cccs1 (stereo not given)	none (no result: D2 antagonist, D2 PAM-2, D2 ag-1)
COc1cccc(C2CC(c3ccccc3Cl)n3nc(N)nc3N2)c1 (stereo not given)	D2 ag-2 71 | D3 ag inactive | D2 ag-3 inactive
COc1ccc(-c2cc(C(F)(F)F)nc(SCC(=O)N3CCCCC3)n2)cc1	none (no result: D2 antagonist, D2 PAM-2, D2 ag-1)
Cc1cc(F)ccc1S(=O)(=O)N1CCCOC1CNC(=O)C(=O)NCCN1CCOCC1 (stereo not given)	none
Cn1nnc(NC(=O)CSc2nnnn2-c2ccc(F)cc2)n1	none (no result: D2 PAM-1, D2 antagonist, D2 ag-2)
Cc1ccc(S(=O)(=O)N2CCOCC2)cc1NC(=O)CNCc1cccnc1	D2 antagonist 60, D2 PAM-2 63, D2 ag-1 48, D2 ag-2 77 | D3 ag 3.5µM | D2 ag-3 35µM
CCCC(=O)Nc1nc(C(=O)OCC)cs1	none
COc1ccc(C2(CCN)CC(C)N(C)CC2C)cc1 (stereo not given)	D2 ag-2 31 | D3 ag inactive | D2 ag-3 inactive
Cc1cc(C)cc(OC2CCCCC2NS(=O)(=O)c2ccccc2)c1 (stereo not given)	D2 antagonist 36 | D3 ag inactive | D2 ag-3 inactive
COc1cccc(OCc2nc3ccccc3n2C)c1	none (no result: D2 antagonist, D2 PAM-2, D2 ag-1)
CCOC(=O)c1oc2c(c1C)C(=O)CCC2	none | D3 ag inactive | D2 ag-3 inactive
Cc1ccc(S(=O)(=O)NCCC(=O)Nc2ccc(C)cc2C(=O)c2ccccc2)cc1	none | D3 ag inactive | D2 ag-3 inactive
COc1cc(-c2nnc(NC(=O)CCS(=O)(=O)c3ccccc3)o2)cc(OC)c1OC	D2 antagonist 41 | D3 ag inactive | D2 ag-3 inactive
O=C(CSc1nc(O)c(Cc2ccccc2)c(=O)[nH]1)N1CCOCC1	none
Cc1cc(C)nc(N2CCCC(C(=O)NCc3ccc4c(c3)OCO4)C2)n1 (stereo not given)	none
Cc1ccc2c(c1)[nH]c1c(=O)n(Cc3ccco3)cnc12	D2 ag-2 33 | D3 ag inactive | D2 ag-3 inactive
COc1ccc(C2=C(C)C(=O)N(Cc3ccc(C(=O)Nc4ccc(F)cc4C)cc3)S2(=O)=O)cc1	none (no result: D2 antagonist, D2 PAM-2, D2 ag-1)
CC1COc2ccccc2N1C(=O)c1ccccc1Cl (stereo not given)	D2 ag-1 inconclusive, D2 ag-2 41 | D3 ag inactive | D2 ag-3 inactive
COc1ccccc1NC(=O)CN1CCN(c2ccccn2)CC1	D2 antagonist 50, D2 ag-1 inconclusive | D3 ag inactive | D2 ag-3 inconclusive
